FMDV antiviral – antivirals against foot and mouth disease virus; FMDV antiviral cell-based qHTS; Potency, µM (top dose mostly 57.9 µM), most hits filed as inhibitors; 1.2% of 410,000 active; calls by dose curve; tested in HEK293T cells; note: read-out not given here; nearly all actives have a fitted effect of over 45% in size
HCV inhibitor – inhibitors of hepatitis C virus infection. Huh7.5.1 HCVcc-Cre infection, luciferase reporter, 44 h. Potency, µM (top dose mostly 41.8 µM), usual class: inhibitors. 3.4% of 340,000 active. AID 651820; active = well fitted inhibition curve with a large enough effect; inconclusive = small, poorly fitted or top-dose-only effect, or another doubt; inactive = no such curve, though single readings can be large or run the other way
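Seed cells (1,000/well) for 4 h; treat with compound and infect with HCVcc-Cre, moi about 0.5. Incubate 44 h, then detect luciferase activity.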
VACV mCherry inh – inhibitors of vaccinia virus infection (mCherry reporter signal); Vaccinia virus mCherry reporter infection, fluorescence; Potency, µM (top dose mostly 36.5 µM), usual class: inhibitors; 0.63% of 310,000 active; AID 720579; calls by dose curve; tested in A549 cells; note: nearly all actives have a fitted effect of over 35% in size
Vaccinia Venus – vaccinia inhibition (Venus reporter). Vaccinia virus Venus reporter expression, fluorescence. 0.46% of 330,000 active. AID 720580. Potency, µM (titrated, usually from 36.5 µM), actives largely listed as inhibitors; calls by dose curve; tested in A549 cells; note: nearly all actives have a fitted effect of over 30% in size
HCMV antiviral – human cytomegalovirus inhibition; HFF cells, HCMV-luciferase reporter, 72 h; stronger effect = lower value; activity change, negative = inhibition, % at 57.5 µM; 4.5% of 410,000 active; AID 1259415; in the data active = activity change below about -60%; inconclusive = no clear call, values can overlap the other calls; inactive = above about -39%
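After 16 h attachment at 37C, HFF cells received test compound and HCMV-luciferase (1 PFU/cell); reporter luminescence read 72 h later, data normalized against buffer-only and known inhibitor Salinomycin.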
Hits are given with their value; 0 = inactive; ? = inconclusive; - = no result shown; [ ] = remark or other dose. In the library only some 7.3% were active in any assay of this set; here they are far more common.

SMILES	FMDV antiviral	HCV inhibitor	VACV mCherry inh	Vaccinia Venus	HCMV antiviral
O=c1n(Cc2ccccc2)c(O)c2n1Cc1ccccc1N=C2c1ccc(C(F)(F)F)cc1	0	-	0	0	0
COc1ccccc1N1CCN(c2nc(CNC(=O)C3CC34CCCC4)nc3ccccc23)CC1 (stereo not drawn)	0	-	0	0	-
Cn1c(SCc2ccccc2)nnc1-c1cnccn1	0	0	-	-	-61
CCN(CC)c1cc(C)c2cc(NC(=O)c3ccccc3OC)ccc2n1	0	10µM	0	?	-60
COc1cccc(CN(C)C(=O)c2cnn(-c3ncc4c(n3)-c3ccccc3CCC4)c2C)c1	0	-	?	0	-
COc1ccc(NC(=O)c2ccc(Cl)c(S(=O)(=O)NCC3CCCO3)c2)c(OC)c1 (stereo not drawn)	0	?	-	-	-
COc1cc(Cl)c(CC(=O)NO)cc1OC	-	-	0	0	-
COc1cc(C(=O)Nc2cc3c(cc2C)n(C)c(=O)c(=O)n3C)cc(OC)c1OC	0	-	0	0	0
COc1ccc(Cc2c(-c3ccco3)nc3c(C)cc(Br)cn23)c(C)c1	?	-	0	0	0
CC(=O)Nc1cccc(Oc2ncnc3scc(-c4ccc(C)cc4)c23)c1	?	?	-	-	-66.3
Cc1ccc(NC(=O)CNC(=O)c2ccc3c(c2)OCO3)nc1	0	0	0	0	0
CCOC(=O)Cc1csc(NC(=O)c2ccc(N3CCOCC3)cc2[N+](=O)[O-])n1	18µM	11µM	-	-	0
CCN(CC)c1sc(S(=O)(=O)c2ccccc2)nc1S(=O)(=O)c1ccc(C)cc1	0	-	0	0	-73
c1ccc(OCCN2CCN(C(c3ccccc3)c3ccccc3)CC2)cc1	?	11µM	-	-	0
CCN(CC)S(=O)(=O)c1ccc(NC(=O)CCc2c(C)nc3cc(-c4ccc(Cl)cc4)nn3c2C)cc1	?	-	0	0	-76
Cc1nc(SC(C)C(=O)Nc2ccccc2Cl)cc(-c2ccccc2)n1 (stereo not drawn)	0	-	0	0	-70
CN(CC1CCCCC1)[C@@H]1CC[C@@]23CCCN2C(=O)CCC[C@H]3[C@H]1Cc1ccccc1	-	-	-	-	0
COc1ccc(OC)c(N/C=C/C(=C(C#N)C#N)N(C)C)c1	0	?	0	0	-68
CCN(CC)c1ccc(C2NC(=O)c3ccccc3N2)cc1 (stereo not drawn)	11µM	0	0	?	0
COC1C(OC(=O)c2ccc(C)[nH]2)C(O)C(Oc2ccc3c(O)c(NC(=O)c4ccc(O)c(CC=C(C)C)c4)c(=O)oc3c2Cl)OC1(C)C (stereo not drawn)	39.8µM	1.58µM	0	0	0
O=C(Nc1ccc(F)cc1)NC1CCN(Cc2c(F)cccc2Cl)CC1	0	?	0	?	0
N#Cc1c(-c2ccccc2)c(-c2ccccc2)n(Cc2ccco2)c1NC(=O)c1cccs1	0	2.82µM	0	0	0
Cc1ccc(N2CC(NC(=O)c3ccc(S(=O)(=O)N(C)C)cc3)CC2=O)cc1C (stereo not drawn)	0	-	0[7.34 µM]	0[7.34 µM]	0
COc1cc(OC)c(NC(=O)Cc2c(C(=O)O)c(C)cn2C)cc1Cl	0	-	0	0	0
COc1cccc(CNc2nc(Cl)nc3nc[nH]c23)c1	-	-	0	0	-
SMILES	FMDV antiviral	HCV inhibitor	VACV mCherry inh	Vaccinia Venus	HCMV antiviral
CC(C)(C)c1cc(CCC(=O)NNC(=S)NC(=O)c2ccccc2)cc(C(C)(C)C)c1O	0	2.82µM	-	-	-
CCOC(=O)c1cnc(Nc2nc3ccccc3o2)nc1CSC(=S)N(CC)CC	0	0	?	?	-64.2
Cc1ccc2cccc(NC(=O)C(C)Oc3ccc(Cl)cc3Cl)c2n1 (stereo not drawn)	0	-	0	0	0
Cc1ccccc1N=CC1=C(O)c2ccccc2C1=O	8.9µM	0	0	0	0
Cc1ccc(NC(=O)c2ccc3c(c2)OCCO3)cc1S(=O)(=O)Nc1cccc(Cl)c1	0	10µM	0	?	0
CC1CCN(C(=O)c2cc(Cl)ccc2NC(=O)c2ccco2)CC1	0	0	0	0	-60
CC(C)CCN1C(=O)C2(OCCCO2)c2cc(Cl)ccc21	0	0	0	0	0
Cc1ccc(NC(=O)Nc2cccc(C)n2)cc1	0	0	0	0	0
Cc1ccc(C2CN(CCC(N)=O)C(=O)CO2)cc1 (stereo not drawn)	0	0	0	0	0
CCOC(=O)C1(Cc2ccc(OC)cc2)CCN(S(C)(=O)=O)CC1	0	0	0	0	0
COCCn1c(=O)c(CCc2ccccc2)nc2cnc(N(C)C)nc21	0	-	-	-	-
CCOC(=O)C1CCCN(S(=O)(=O)c2ccc(C)cc2)C1 (stereo not drawn)	0	0	0	0	0
COc1cccc(-c2cn3nc4c(nc3n2)CCCC4)c1	0	0	-	0	-
COc1ccccc1-c1c(C)nn2c(N)c(-c3ccccc3)cnc12	0	?	0	0	-81.7
CCN(CC)c1cc(C)c2cc(NC(=O)c3cc(OC)cc(OC)c3)ccc2n1	0	-	0	0	-85
COc1ccc(NC(=O)CCc2ccccc2)cc1S(=O)(=O)N1CCCCC1	0	0	0	0	?
O=C1C(=O)N(C2CCN(C(=O)c3ccccc3F)CC2)CCN1Cc1ccc(F)cc1	0	-	0	0	0
CCOC(=O)C1(Cc2cccc(OC)c2)CCN(Cc2ccccc2OC)CC1	?	?	0	0	-62
Cc1cccc(NC(=O)c2ccc([N+](=O)[O-])s2)c1C	0	?	-	-	-66.2
CC(=O)Nc1ccc2cc3ccc(NC(C)=O)cc3nc2c1	0	0	-	-	-98.3
COC(=O)C1=C(c2cccc(OCc3ccccc3)c2)C[C@@H]2CC[C@H]1N2C(=O)NCCCc1ccccc1	0	?	0	?	?
CC(CCC(C)C(C)(C)C)[C@@H]1CC[C@H]2C3C[C@H](OS(O)(=S)=S)[C@H]4C[C@H](OS(O)(=S)=S)[C@@H](OS(O)(=S)=S)C[C@]4(C)[C@H]3CC[C@]12C (stereo partly drawn) (tested in a mixture with another compound)	0	2.5µM	0	?	-
c1ccc(CCSc2ncnc3nc[nH]c23)cc1	0	13µM	0	0	?
O=S(=O)(CCN1CCOCC1)c1ccc(Oc2ccc(S(=O)(=O)CCN3CCOCC3)cc2)cc1	?	3.55µM	?	2.24µM	-65.3
CCOC(=O)/C(=C\Nc1cccc(OCc2ccccc2)c1)NC(=O)c1ccccc1	-	-	-	-	-60
CCOC(=O)[C@]12CCCC=C1N(CCC1=CCCCC1)C(=O)[C@H](CC(=O)NCCCN1CCCC1=O)C2	0	-	0	0	0
Clc1ccc(-c2cn3nc4c(nc3n2)CCCC4)cc1	11.2µM	0	-	0	?

Bioassay records as filed in PubChem BioAssay.
